# Rows were chosen to be rich in hits. Some 3.5% of all compounds tested hit in one or more screens of this group.
# FBW7 activator – human FBW7 E3 ligase activation, primary screen; Q969H0; AlphaScreen FBW7–phospho-cyclin E peptide binding, activator screen; normalized activity (activation), % at 26.1 µM; 650,000 tested, 0.13% active; AID 1259310; in the data active means normalized activity above about 1.9%;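 further: purified mutant Fbw7 with reduced substrate affinity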
# TEAD-YAP block – TEAD-YAP interaction inhibition; HEK-TIYL cells, TEAD-Gal4/YAP UAS-luciferase luminescence; inhibition, % at 9.12 µM; 640,000 tested, 1.4% active; AID 1259422; in the data active means inhibition above about 32%;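 further: 0% = median of test compound wells and 100% = reference inhibitor wells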
# GPR151 ag – activates the human receptor GPR151 | PathHunter beta-arrestin GPR151 cells, luminescence | activation, % at 11.2 µM | 650,000 tested, 1% active | AID 1508602; in the data active means activation above about 4.9%;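 further: 0% = median of compound wells and 100% = cells with positive control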
# Target sequence (Q8TDV0 whole entry, looked up): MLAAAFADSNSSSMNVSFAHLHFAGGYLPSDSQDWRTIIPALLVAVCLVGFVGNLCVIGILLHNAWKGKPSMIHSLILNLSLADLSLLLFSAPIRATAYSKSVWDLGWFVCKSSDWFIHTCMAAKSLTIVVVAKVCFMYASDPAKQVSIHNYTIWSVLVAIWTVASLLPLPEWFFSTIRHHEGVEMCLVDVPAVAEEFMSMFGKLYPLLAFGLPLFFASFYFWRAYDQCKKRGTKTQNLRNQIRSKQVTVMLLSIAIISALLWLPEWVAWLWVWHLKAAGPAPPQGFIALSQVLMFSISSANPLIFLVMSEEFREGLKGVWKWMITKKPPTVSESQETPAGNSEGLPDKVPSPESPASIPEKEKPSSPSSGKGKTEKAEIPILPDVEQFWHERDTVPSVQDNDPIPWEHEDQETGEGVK
# MITF primary – blocks human microphthalmia-associated transcription factor. AID 1259374. 650,000 tested, 0.91% active. AlphaScreen MITF homodimerization, bead proximity signal. inhibition, % at 2.6 µM. O75030; in the data active means inhibition above about 50%;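 further: 0% = vehicle wells with protein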
# MITF confirm – confirmation of human MITF inhibitors; shares compounds with MITF primary; AlphaScreen MITF homodimerization, biotin/His-MITF beads; inhibition, % at 2.6 µM; 4,700 tested, 16% active;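 active means inhibition above a cutoff derived from the DMSO control wells, cut at about 28% in these data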;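 further: 0% = MITF dimer wells with DMSO only; inhibitors lower the bead chemiluminescence by keeping MITF from dimerizing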
# AlphaScreen DR – AlphaScreen optical interference, dose response counter-screen. shares compounds with MITF primary. AlphaScreen optical interference counterscreen, cell-free. IC50, µM. 480 tested, 6% active. AID 1259373; call rule not given here
# AS interf ctr – counter-screen: compounds optically interfering with AlphaScreen. shares compounds with MITF primary. LysRS AlphaScreen counterscreen, signal interference, triplicate. inhibition, % at 2.6 µM. 4,700 tested, 7.6% active. AID 1259376;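 active means inhibition above a cutoff derived from the DMSO control wells, cut at about 30% in these data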
# The depositor's hits bear a star; nt = not tested or not shown.
SMILES,FBW7 activator,TEAD-YAP block,GPR151 ag,MITF primary,MITF confirm,AS interf ctr,others
COc1ccc(OC)c(C(=O)CSc2ncn[nH]2)c1,0.0,-8.7,2.9,7.7,nt,nt,
OCCOCCN1CCN(Cc2cc(Br)cs2)CC1,0.0,4.2,-0.1,71.3*,4.4,14.6,
COc1ccc(-c2nn(CN3CCN(C)CC3)c(=S)o2)cc1OC,-0.1,-0.7,-0.9,-2.0,nt,nt,
CCOc1ccc(CN(CCc2ccc3c(c2)OCO3)Cc2cccnc2)cc1,-0.2,3.6,0.7,59.7*,-3.6,-4.3,
Cc1cc2nc3s/c(=C/c4cc5c(cc4[N+](=O)[O-])OCO5)c(=O)n3c2cc1C,0.0,-5.5,1.9,0.5,nt,nt,
COC(=O)C(NCC(=O)NCc1ccc(Cl)cc1)C(C)C (stereo not drawn),0.2,5.1,-1.4,65.6*,14.8,19.3,
CCN(CC)C(=O)C1CCCN(Cc2ccc(C)o2)C1 (stereo not drawn),-0.1,14.6,0.4,38.9,nt,nt,
COc1ccc(CN2CCN(Cc3cccc(Cl)c3)CC2)cc1OC,-0.1,8.6,2.9,82.3*,9.3,17.8,
CN(C)/C=C/C=C/C(=O)C1CCC/C(=C\C=C\N(C)C)C1=O (stereo not drawn),-0.2,8.7,1.3,70.4*,62.7*,-0.7,AlphaScreen DR=>6.48
CN1[C@@H](C(=O)Nc2cc(Cl)ccc2O)C[C@@H](c2cccs2)NS1(=O)=O,0.0,14.2,0.3,69.8*,9.2,6.5,
O=C(c1cc(Cl)cc(Cl)c1)N1CCCCC1,1.0,-4.0,1.0,62.2*,-14.5,-6.2,
Cc1cc(C)n(C(=O)/C=C/c2ccco2)n1,-0.1,3.6,-0.6,77.6*,67.0*,-8.3,AlphaScreen DR=>6.48
COCCCNCCCOc1ccc(OCc2ccccc2)cc1,-0.1,-10.9,0.4,54.3*,6.0,15.8,
CC(C)NS(=O)(=O)c1ccc(OCC(=O)Nc2ccc(F)c(Cl)c2)cc1,0.1,11.3,2.2,6.9,nt,nt,
Cc1noc(C)c1C(=O)NC1=NCCS1,0.1,-1.6,-0.8,56.8*,5.7,8.1,
CCOC(=O)c1c(NC(N)=S)sc2c1CCCC2,0.0,6.0,-0.6,20.0,nt,nt,
NC(=O)NC(CC(=O)Nc1ccc2c(c1)OCCCO2)c1cccc(Oc2ccccc2)c1 (stereo not drawn),0.0,14.4,2.4,-2.4,nt,nt,
CCNC(=O)CN(c1cc(C(F)(F)F)ccc1Cl)S(C)(=O)=O,0.0,0.7,-0.1,11.3,nt,nt,
CN(C(=O)c1cnc(N2CCN(c3ccccn3)CC2)c2ccccc12)c1cccc(C(F)(F)F)c1,0.0,1.8,0.0,14.6,nt,nt,
CCC[C@@H]1NC(=O)[C@H]2CN(Cc3cnn(-c4ccccc4OC)c3)CCN2C1=O,0.6,-1.8,1.1,51.3*,-2.9,-1.8,
C=CCc1cc(Cl)ccc1OCCCN1CCN(CC)CC1,0.1,11.2,-1.6,80.6*,0.5,18.6,
CN(Cc1cc(Cl)c(O)c2ncccc12)C1CCCCC1,-0.9,70.2*,1.9,105.6*,103.6*,100.6*,
NS(=O)(=O)c1ccc(NC(=O)c2cc(-c3ccncc3)nc3ccccc23)cc1,0.3,10.4,0.6,18.7,nt,nt,
CCOC(=O)Nc1nc2ccc(OCC)cc2s1,-0.1,0.7,-0.6,7.9,nt,nt,
CC(=O)c1ccc(OCCCCN2CCN(C)CC2)cc1,0.1,-8.2,-0.1,52.0*,8.5,21.8,
SMILES,FBW7 activator,TEAD-YAP block,GPR151 ag,MITF primary,MITF confirm,AS interf ctr,others
O=C(CNCCN1CCOCC1)NCc1ccc2c(c1)OCO2,0.0,7.1,0.5,84.5*,18.9,13.6,
Cc1ccc(S(=O)(=O)N2CCCCC2CC(=O)Nc2nccs2)cc1 (stereo not drawn),0.2,4.3,3.7,-6.6,nt,nt,
Cc1c(C#N)c(O)n(CCCO)c(=O)c1N=Nc1c(C)n(C)n(-c2ccccc2)c1=O,-0.7,15.1,1.1,83.5*,23.1,100.3*,
C/C(=N\N1CCOCC1)c1ccc(-n2ccnc2)cc1,-0.1,-3.3,-0.1,76.5*,7.8,-2.0,
O=C(CNCCc1ccccc1)NCc1ccc2c(c1)OCO2,0.6,-0.7,-0.1,73.3*,8.9,13.9,
CCCNc1nc(SC)nc2c1cnn2CCNC(=O)c1ccc(F)cc1,0.0,4.5,-0.4,1.4,nt,nt,
CCn1nc2c3c(C)c(C)sc3nc(C(C)C)n2c1=O,-0.1,6.3,1.8,4.7,nt,nt,
CCOC(=O)c1cc2c(=O)n3ccccc3nc2n(CCOC)c1=NC(=O)C(C)(C)C,-0.2,1.0,2.3,-0.9,nt,nt,
CC(C(=O)Nc1ccccc1-c1ccccc1)N1CCCC1 (stereo not drawn),0.0,0.7,0.1,75.2*,13.3,18.9,
O=C(NCc1nc(-c2ccccc2)no1)c1ccccc1Cl,-0.1,-9.2,-0.3,1.1,nt,nt,
CS(=O)(=O)N(CC(=O)Nc1ccc(OCc2ccccc2)cc1)C1CCCCC1,-0.1,8.5,0.1,15.2,nt,nt,
c1ccc(Oc2cccc(CN3CCN(Cc4ccccn4)CC3)c2)cc1,-0.1,1.9,-0.7,75.4*,-5.4,4.6,
O=C1CC(=O)N(Cc2ccco2)C(=S)N1,-1.0,-4.8,0.4,70.2*,-10.8,61.6*,
CN1CCCN(C(=O)C2CC23CCN(Cc2nc(-c4ccccc4)cs2)CC3)CC1 (stereo not drawn),0.0,2.6,-0.3,6.0,nt,nt,
CCn1nnc(NC(=O)c2ccccc2)n1,0.1,-24.9,-1.4,57.9*,-19.1,-2.2,
Brc1ccc(Oc2ccc(Oc3ccc(Br)cc3)cc2)cc1,0.1,2.9,-0.1,-1.0,nt,nt,
c1ccc(Cc2nnc3sc(-c4ccco4)nn23)cc1,-0.1,-15.7,3.5,0.9,nt,nt,
O=C(c1ccco1)N1CCCC(c2nc(-c3ccncc3)ncc2-c2ccccc2)C1 (stereo not drawn),-0.1,5.2,0.0,17.4,nt,nt,
COc1ccc(CN2CCN(C3CCCC3)CC2)c(OC)c1OC,-0.1,-3.4,0.5,52.3*,0.8,9.0,
O=C(NCCOc1ccccc1)c1ccc(-c2ccc(N3CCOCC3)nc2)s1,0.3,-31.6,-12.4,79.5*,3.3,2.4,
CC(C)[C@@H](CO)Nc1ccc2ncc(-c3cccc(N(C)C)c3)n2n1,-0.5,4.4,0.2,11.4,nt,nt,
CC(=O)Nc1ccc(C(=O)OCC(=O)Nc2cc(C)cc(C)c2)cc1,0.0,4.1,1.5,9.1,nt,nt,
Cc1nn(C)cc1-c1nc2cnccn2c1NCCc1ccccc1,-0.1,-52.6,-0.7,5.6,nt,nt,
CCOC(=O)N1CCN(S(=O)(=O)c2cc(C(=O)Nc3ccc(Oc4ccccc4)cc3)ccc2F)CC1,-0.2,21.6,-1.1,-1.4,nt,nt,
Cc1ccc(NC(=O)C(=O)NCCC2CCCCN2S(=O)(=O)c2ccccc2)cc1 (stereo not drawn),0.0,10.1,-0.6,-1.2,nt,nt,
O=S(=O)(NCc1ccsc1)c1ccc(F)c(Cl)c1,0.5,6.2,-0.6,62.4*,-8.5,-0.2,
Cc1cnc(Nc2nccc3ccccc23)nc1Nc1ccc2c(c1)OCO2,-0.3,5.8,-0.5,-4.2,nt,nt,
